Source: PubChem BioAssay (NCATS)
Results filed as inconclusive are left out. Activity calls are given as the source filed them. Unless noted, the call rests on the fitted dose curve; in most records, active means well fitted curve in the direction sought with a large enough effect; inconclusive means small, poorly fitted or top-dose-only effect, or another doubt; inactive means no such curve, though single readings can be large; an effect the other way counts as inactive or inconclusive.

Tests used:
[1] = qHTS assay to identify small molecule inhibitors of chordoma cells - UCH-2 (AID 1259356); further: potency means the concentration at half of the fitted maximal effect
[2] = Natriuretic polypeptide receptor (hNpr1) antagonism - Pilot counterscreen GloSensor control cell line (AID 1347045; calls by dose curve; further: potency means the concentration at half of the fitted maximal effect)
Outline: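 The SNP-driven cGMP luminescence signal (50 uM, 20 min, room temperature) was measured in GloSensor HEK293 control cells. Compounds were tested as a LOPAC titration series and preincubated for 30-50 min.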

[3] = target: Atrial natriuretic peptide receptor 1 (Homo sapiens) (UniProt P16066); experiment: Natriuretic polypeptide receptor (hNpr1) antagonism - Pilot screen (AID 1347049; calls by dose curve;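 further: agonist-evoked cGMP luminescence read 20 min after hNppA addition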; further: potency means the concentration at half of the fitted maximal effect)
Outline: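 cGMP-sensor HEK293/hNpr1 cells, 1500/well, plated overnight at 37C. 2% GloSensor reagent, 2 h RT. Compound (23 nL pin transfer) 30 min RT, baseline luminescence pre-read. 0.1 nM hNppA, 20 min RT, post-read.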

[4] = target: Atrial natriuretic peptide receptor 2 (Homo sapiens) (UniProt P20594); experiment: Natriuretic polypeptide receptor (hNpr2) antagonism - Pilot subtype selectivity assay (AID 1347050; calls by dose curve; further: potency means the concentration at half of the fitted maximal effect)
Outline: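 Luminescence from a genetically encoded cGMP luciferase biosensor in hNpr2-expressing HEK293 cells is read before and 20 min after adding 1 nM hNppC. Test compounds, in interplate 1:5 titrations, are added 30-50 min ahead of the agonist.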

[5] = NS1 protein of Zika virus - qHTS assay to identify small molecule inhibitors in human HEK 293 cells (AID 1347053); further: series mostly up to about 46 µM; nearly all actives have a fitted effect of over 55% in size
Outline: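 TR-FRET signal from two anti-ZIKV NS1 antibodies quantified NS1 in HEK 293 cells 24 h after MR766 infection at MOI = 0.5; compounds were added 1 h before virus. Uninfected cells and infected cells defined the NS1 normalization range.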

[6] = target: Parathyroid hormone/parathyroid hormone-related peptide receptor (Homo sapiens) (UniProt Q03431); experiment: qHTS for PTHR1 Agonists: Optimization Screen against the NCGC LOPAC library (AID 1347079);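 further: GloSensor cAMP luminescence in HEK-293 GP2 cells expressing human PTHR1 with IBMX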
Outline: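 Signal increase flags agonism. GP2 cells, derived from HEK-293, express human PTHR1 and a GloSensor cAMP construct.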

[7] = qHTS of pediatric cancer cell lines to identify multiple opportunities for drug repurposing: Primary screen for TC32 cells (AID 1347089); further: nearly all actives have a fitted effect of over 60% in size; further: potency means the concentration at half of the fitted maximal effect
Outline: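 qHTS, TC32, 48 h drug treatment, CellTiter-Glo luminescence as a proxy for metabolically active cells; primary top concentration 46 µM (MIPE 11-pt, NPC 8-pt); confirmatory 11-pt.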

[8] = qHTS of pediatric cancer cell lines to identify multiple opportunities for drug repurposing: Primary screen for DAOY cells (AID 1347090); further: nearly all actives have a fitted effect of over 55% in size; further: potency means the concentration at half of the fitted maximal effect
Outline: (§1)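 Viability measured as metabolically active cells via CellTiter-Glo luminescence following 48 hours of compound exposure, 11-point dilutions in confirmatory testing. 500-1,000 cells/well plated 5 hours before dosing; controls were DMSO and 2.3 µM bortezomib.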

[9] = qHTS of pediatric cancer cell lines to identify multiple opportunities for drug repurposing: Primary screen for SJ-GBM2 cells (AID 1347091); further: potency means the concentration at half of the fitted maximal effect
Outline: as §1

[10] = qHTS of pediatric cancer cell lines to identify multiple opportunities for drug repurposing: Primary screen for A673 cells (AID 1347092); further: nearly all actives have a fitted effect of over 45% in size; further: potency means the concentration at half of the fitted maximal effect
Outline: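 Luminescence from CellTiter-Glo, taken after 15 min at room temperature, served as the proxy for metabolically active cells following 48 h treatment. Both potency and efficacy were taken from curves fitted to the titration data.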

[11] = qHTS of pediatric cancer cell lines to identify multiple opportunities for drug repurposing: Primary screen for SK-N-MC cells (AID 1347093); further: potency means the concentration at half of the fitted maximal effect
Outline: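 Metabolically active cells were quantified by ATP-dependent luminescence (CellTiter-Glo, 15 min at room temperature) following 48 h treatment. Cells had been plated at 500-1,000 per well and settled for 5 h beforehand.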

[12] = qHTS of pediatric cancer cell lines to identify multiple opportunities for drug repurposing: Primary screen for BT-37 cells (AID 1347094); further: potency means the concentration at half of the fitted maximal effect
Outline: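 500-1,000 cells/well; 5 h pre-incubation 37 °C/5% CO2; compound pinned; 48 h; CellTiter-Glo, 15 min RT; luminescence. MIPE 11-pt from 0.78 nM, NPC 8-pt from 0.59 nM final. Bortezomib 2.3 µM final as positive control.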

[13] = target: T1, Tyrosine-protein phosphatase non-receptor type substrate 1 (Homo sapiens) + Leukocyte surface antigen CD47 (Homo sapiens) (UniProt P78324+Q08722); experiment: CD47-SIRPalpha protein protein interaction - HTRF assay qHTS validation (AID 1347058; active means well fitted curve in the direction sought with a large enough effect in the signal ratio, not every such curve was filed as active; the % refers to the signal ratio; further: series mostly up to about 38 µM)
Outline: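 Soluble extracellular domains (6His-CD47, Avi-tag-biotinylated SIRPalpha) in PBS pH 7.4 with 0.05% IGEPAL CA-630. Compounds were preincubated 30 min at RT with CD47 and anti-His-Eu, then SIRPalpha and SAV-XL665 were added. TR-FRET 665/615 ratio.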

[14] = target: T1, Tyrosine-protein phosphatase non-receptor type substrate 1 (Homo sapiens) + Leukocyte surface antigen CD47 (Homo sapiens); experiment: CD47-SIRPalpha protein protein interaction - Alpha assay qHTS validation (AID 1347059);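 further: bead proximity luminescence from CD47 binding SIRPalpha after compound preincubation with SIRPalpha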
Outline: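 SIRPalpha-biotin 25 nM + cpd, 30 min RT, dark; add CD47-His 12.5 nM, 30 min; add Ni-NTA/SAV beads 10 ug/mL, 30 min; AlphaScreen. Buffer PBS pH 7.4 + 0.05% IGEPAL CA-630. Non-biotinylated SIRPalpha as control inhibitor.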

[15] = target: T1, Tyrosine-protein phosphatase non-receptor type substrate 1 (Homo sapiens) + Leukocyte surface antigen CD47 (Homo sapiens); experiment: CD47-SIRPalpha protein protein interaction - LANCE assay qHTS validation (AID 1347057; active means well fitted curve in the direction sought with a large enough effect in the signal ratio, with a control signal flat, not every such curve was filed as active; the % refers to the signal ratio; further: series mostly up to about 38 µM)
Outline: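 Inhibition of soluble CD47/SIRPalpha ectodomain association by titrated compounds, measured as 665/615 nm time-resolved FRET ratio after sequential 30 min room-temperature incubations.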

Measured: Potency

Atrial natriuretic peptide receptor 2 (Homo sapiens), sequence (P20594 whole entry, looked up): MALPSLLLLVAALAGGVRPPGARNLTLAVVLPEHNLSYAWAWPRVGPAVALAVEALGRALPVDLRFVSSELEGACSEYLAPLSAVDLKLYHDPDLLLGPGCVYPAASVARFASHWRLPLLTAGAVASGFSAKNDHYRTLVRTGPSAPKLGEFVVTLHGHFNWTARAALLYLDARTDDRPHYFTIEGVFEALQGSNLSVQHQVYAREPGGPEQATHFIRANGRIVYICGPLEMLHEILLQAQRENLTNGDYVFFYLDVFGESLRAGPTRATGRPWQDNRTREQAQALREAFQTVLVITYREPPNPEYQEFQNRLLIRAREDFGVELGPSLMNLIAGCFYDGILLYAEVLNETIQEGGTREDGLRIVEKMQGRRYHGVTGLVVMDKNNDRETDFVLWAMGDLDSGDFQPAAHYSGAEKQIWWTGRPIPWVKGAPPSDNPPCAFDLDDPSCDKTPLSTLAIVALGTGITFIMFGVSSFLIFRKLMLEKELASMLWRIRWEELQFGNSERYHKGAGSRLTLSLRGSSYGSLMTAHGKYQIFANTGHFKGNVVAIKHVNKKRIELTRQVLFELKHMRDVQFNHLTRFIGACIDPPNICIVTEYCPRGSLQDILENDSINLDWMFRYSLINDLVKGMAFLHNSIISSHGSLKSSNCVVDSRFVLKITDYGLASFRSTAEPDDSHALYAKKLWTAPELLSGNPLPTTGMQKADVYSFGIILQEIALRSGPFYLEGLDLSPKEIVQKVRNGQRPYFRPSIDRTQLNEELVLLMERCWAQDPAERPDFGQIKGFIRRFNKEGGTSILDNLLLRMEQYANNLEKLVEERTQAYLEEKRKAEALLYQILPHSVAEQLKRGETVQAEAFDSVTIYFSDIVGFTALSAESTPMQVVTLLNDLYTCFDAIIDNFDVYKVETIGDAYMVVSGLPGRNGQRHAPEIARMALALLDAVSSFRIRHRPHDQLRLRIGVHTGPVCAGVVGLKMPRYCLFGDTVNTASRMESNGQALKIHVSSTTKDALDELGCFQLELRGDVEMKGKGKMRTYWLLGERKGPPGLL
Parathyroid hormone/parathyroid hormone-related peptide receptor (Homo sapiens), sequence (Q03431 whole entry, looked up): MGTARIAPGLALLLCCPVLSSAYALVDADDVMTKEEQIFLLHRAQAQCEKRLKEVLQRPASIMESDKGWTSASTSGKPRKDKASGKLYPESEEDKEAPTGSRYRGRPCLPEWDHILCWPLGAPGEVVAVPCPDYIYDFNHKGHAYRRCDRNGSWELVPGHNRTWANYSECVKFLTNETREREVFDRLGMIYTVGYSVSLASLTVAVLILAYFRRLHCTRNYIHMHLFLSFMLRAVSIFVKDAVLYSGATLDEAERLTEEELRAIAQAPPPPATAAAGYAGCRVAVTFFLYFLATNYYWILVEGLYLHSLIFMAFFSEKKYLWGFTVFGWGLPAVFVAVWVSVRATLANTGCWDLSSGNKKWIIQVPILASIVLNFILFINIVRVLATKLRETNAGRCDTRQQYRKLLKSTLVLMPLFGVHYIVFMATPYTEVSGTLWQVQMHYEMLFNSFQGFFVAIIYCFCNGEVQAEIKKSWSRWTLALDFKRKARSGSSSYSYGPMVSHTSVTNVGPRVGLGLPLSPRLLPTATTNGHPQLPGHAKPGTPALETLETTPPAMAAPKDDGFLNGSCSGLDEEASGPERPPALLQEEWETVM
Atrial natriuretic peptide receptor 1 (Homo sapiens), sequence (P16066 whole entry, looked up): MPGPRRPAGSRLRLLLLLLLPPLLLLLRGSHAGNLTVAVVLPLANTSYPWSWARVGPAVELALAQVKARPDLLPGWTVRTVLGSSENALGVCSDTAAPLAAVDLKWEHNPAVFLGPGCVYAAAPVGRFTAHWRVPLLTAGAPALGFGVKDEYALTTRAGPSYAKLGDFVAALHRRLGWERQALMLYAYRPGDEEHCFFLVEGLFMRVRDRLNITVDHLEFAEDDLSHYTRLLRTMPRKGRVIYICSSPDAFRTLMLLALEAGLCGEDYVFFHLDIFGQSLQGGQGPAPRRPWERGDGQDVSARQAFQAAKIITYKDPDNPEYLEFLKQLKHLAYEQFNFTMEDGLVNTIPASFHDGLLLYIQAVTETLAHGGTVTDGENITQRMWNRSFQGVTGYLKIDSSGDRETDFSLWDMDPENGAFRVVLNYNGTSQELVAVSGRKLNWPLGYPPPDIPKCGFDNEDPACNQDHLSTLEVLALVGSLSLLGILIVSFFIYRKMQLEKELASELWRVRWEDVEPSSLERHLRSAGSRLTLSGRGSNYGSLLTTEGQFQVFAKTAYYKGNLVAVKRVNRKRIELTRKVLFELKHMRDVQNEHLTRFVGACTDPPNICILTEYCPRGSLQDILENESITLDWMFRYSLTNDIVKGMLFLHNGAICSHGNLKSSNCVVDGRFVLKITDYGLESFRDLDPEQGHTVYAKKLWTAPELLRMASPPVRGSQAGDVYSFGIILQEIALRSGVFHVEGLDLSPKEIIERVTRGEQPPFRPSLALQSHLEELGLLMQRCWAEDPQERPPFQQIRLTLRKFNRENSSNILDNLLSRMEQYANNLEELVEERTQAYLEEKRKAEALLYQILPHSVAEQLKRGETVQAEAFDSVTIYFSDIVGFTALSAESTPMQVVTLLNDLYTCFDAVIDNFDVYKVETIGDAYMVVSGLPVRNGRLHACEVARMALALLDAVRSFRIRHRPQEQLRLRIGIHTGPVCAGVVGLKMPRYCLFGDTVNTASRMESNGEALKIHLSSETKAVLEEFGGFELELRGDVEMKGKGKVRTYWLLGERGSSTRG
T1 sequence (P78324 whole entry, looked up, the tested form may be a part): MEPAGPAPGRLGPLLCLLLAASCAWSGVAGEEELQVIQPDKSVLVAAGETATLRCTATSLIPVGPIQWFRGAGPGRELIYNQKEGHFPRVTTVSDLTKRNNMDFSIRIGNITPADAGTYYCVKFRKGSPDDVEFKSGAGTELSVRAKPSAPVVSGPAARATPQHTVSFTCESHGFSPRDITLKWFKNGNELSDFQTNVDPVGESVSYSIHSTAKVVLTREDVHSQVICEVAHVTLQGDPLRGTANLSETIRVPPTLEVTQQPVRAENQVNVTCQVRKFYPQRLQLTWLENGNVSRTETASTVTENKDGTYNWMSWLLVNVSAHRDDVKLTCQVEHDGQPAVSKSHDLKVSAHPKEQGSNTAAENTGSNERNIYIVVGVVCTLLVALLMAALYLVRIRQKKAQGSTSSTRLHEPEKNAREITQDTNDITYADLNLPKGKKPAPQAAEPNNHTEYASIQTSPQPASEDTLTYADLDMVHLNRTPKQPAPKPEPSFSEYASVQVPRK
T1 sequence (Q08722 whole entry, looked up, the tested form may be a part): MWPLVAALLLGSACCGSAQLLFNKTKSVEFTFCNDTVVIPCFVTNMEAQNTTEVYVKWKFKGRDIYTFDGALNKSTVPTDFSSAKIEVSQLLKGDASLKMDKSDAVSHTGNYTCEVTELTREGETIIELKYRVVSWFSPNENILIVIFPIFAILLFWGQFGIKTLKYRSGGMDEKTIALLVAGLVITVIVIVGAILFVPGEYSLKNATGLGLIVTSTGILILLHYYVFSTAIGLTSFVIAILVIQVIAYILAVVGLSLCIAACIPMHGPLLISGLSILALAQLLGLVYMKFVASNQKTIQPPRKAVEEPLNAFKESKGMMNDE

CN(C)CC[C@@H](c1ccc(Br)cc1)c1ccccn1
not listed: [13] | [14] | [15]
inactive: all other assays above

Cc1ccc(/C(=C\CN2CCCC2)c2ccccn2)cc1
not listed: [15]
inactive: all other assays above

Cc1nc2sccn2c(=O)c1CCN1CCC(=C(c2ccc(F)cc2)c2ccc(F)cc2)CC1
not listed: [2] | [9] | [10] | [11] | [15]
inactive: all other assays above

COC(=O)C1=C(C)NC(C)=C(C(=O)OCCN(C)Cc2ccccc2)C1c1cccc([N+](=O)[O-])c1 (stereo not given)
inactive: [1] | [5] | [15] | [6] | [7]
active: [2] 16.5 µM

Cc1nc2ccccn2c(=O)c1CCN1CCC(C(=O)c2ccc(F)cc2)CC1
not listed: [10] | [11] | [13]
inactive: all other assays above

Fc1ccc(C(c2ccc(F)cc2)N2CCN(C/C=C/c3ccccc3)CC2)cc1
not listed: [1] | [9] | [10] | [11] | [12]
inactive: all other assays above

CN(C)CCN(Cc1cccs1)c1ccccn1
not listed: [7] | [15]
inactive: all other assays above

COc1ccc(CCN(C)CCCC(C#N)(c2cc(OC)c(OC)c(OC)c2)C(C)C)cc1OC (stereo not given)
not listed: [15]
inactive: all other assays above

CC(C)COCC(CN(Cc1ccccc1)c1ccccc1)N1CCCC1 (stereo not given)
active: [10] 26.6 µM | [11] 16.8 µM | [12] 27.6 µM
not listed: [7] | [8] | [9] | [13]
inactive: all other assays above

CCOC(=O)c1cnc2c(cnn2CC)c1NN=C(C)C
not listed: [15]
inactive: all other assays above

CN(C)CC/C=C1\c2ccccc2COc2ccccc21
not listed: [10] | [13]
inactive: all other assays above

C[n+]1cc2c3c(ccc2c2ccc4cc5c(cc4c21)OCO5)OCO3
inactive: [6]
active: [1] 13 µM | [2] 2.07 µM | [3] 4.78 µM | [4] 2.61 µM | [7] 3.25 µM | [8] 2.31 µM | [9] 1.16 µM | [10] 1.16 µM | [11] 1.3 µM | [12] 2.13 µM

CC[N+](C)(C)c1cccc(O)c1
not listed: [15]
inactive: all other assays above

CCOC(=O)C1=C(C)NC(C)=C(C(=O)OC)C1c1cccc([N+](=O)[O-])c1 (stereo not given)
not listed: [3] | [7] | [11] | [13] | [15]
inactive: all other assays above

COCCCC/C(=N\OCCN)c1ccc(C(F)(F)F)cc1
not listed: [1] | [2] | [7] | [10] | [11]
inactive: all other assays above

NC(N)=N/N=C/c1c(Cl)cccc1Cl
not listed: [10] | [15]
inactive: all other assays above

CN1CCN(C2=Nc3ccccc3Oc3ccc(Cl)cc32)CC1
active: [4] 16.5 µM
not listed: [3] | [7] | [12]
inactive: all other assays above

COc1cc(C(=O)OCCCN2CCCN(CCCOC(=O)c3cc(OC)c(OC)c(OC)c3)CC2)cc(OC)c1OC
not listed: [7] | [9] | [10] | [12] | [15]
inactive: all other assays above

CN(C)CCCN1c2ccccc2Sc2ccccc21
not listed: [4] | [7] | [9] | [10] | [12] | [15]
inactive: all other assays above

OCCN1CCN(CCCN2c3ccccc3C=Cc3ccccc32)CC1
not listed: [1] | [4]
inactive: all other assays above

CC1=C(C)C(=O)C(CCCCC#CCCCC#CCO)=C(C)C1=O
not listed: [2] | [10] | [11] | [13] | [15]
inactive: all other assays above

CCn1nc(C(=O)O)c(=O)c2cc3c(cc21)OCO3
not listed: [13]
inactive: all other assays above

CCC(=O)c1ccc2c(c1)N(CCCN(C)C)c1ccccc1S2
not listed: [9] | [10] | [11] | [12] | [13]
inactive: all other assays above
